Measurements published in publication PMC4102417.

The compounds below were run on murine 3T3 fibroblasts (assay: primary screen, percent viability or growth; higher = less effect of the substance).
Description: Similarly, for measuring the cytotoxicity concentration (CC50) for 3T3 fibroblast cells, cultures were incubated with drugs for 72 hours and developed using Alamar Blue (Alamar Biosciences Inc, Sacramento, CA) as previously described.

Structure (SMILES)	Mammalian (3T3) cell % growth at 10 uM [%]
N[C@@H](Cc1ccc(O)c(O)c1)C(=O)O	3.9
COC(=O)CC1C(C)(C)C(OC(C)=O)C2C(OC(C)=O)C34OC2(O)C1(C)C3CCC1(C)C4=CC(=O)OC1c1ccoc1 (stereo not drawn)	89.7
Cl.NCC(=O)c1ccccc1	85.5
Oc1ccc2c(c1)OC[C@]1(O)Cc3cc(O)c(O)cc3[C@H]21	3.6
O=C(/C=C(/O)c1ccccc1)c1ccccc1O	100
COC1=CC(=O)C(O)=C/C1=C\C=C\c1ccccc1	0.8
COc1ccc2c(c1)OCC(Cc1ccc(OC)c(OC)c1)C2=O (stereo not drawn)	84.5
CC(=O)Oc1ccc(/C=C/c2cc(OC(C)=O)cc(OC(C)=O)c2)cc1	31.6
O=c1cc(-c2ccccc2)oc2cc(O)c(O)c(O)c12	4.9
COc1ccc(-c2cc(=O)c3c(O)cc(O)cc3o2)cc1	77.4
COc1cc(O)c(C(=O)c2ccccc2)cc1O	47.4
COc1ccc(Cc2nccc3cc(OC)c(OC)cc23)cc1OC.Cl	93.1
CC(=O)OC1CC2C(C)(C)C(=O)C=CC2(C)C2CCC3(C)C(=CC(=O)OC3c3ccoc3)C12C (stereo not drawn)	56.1
CC(=O)OC1CC2C(C)(C)C(=O)C3OC3C2(C)C2CCC3(C)C(c4ccoc4)OC(=O)C4OC43C12C (stereo not drawn)	73.4
COC(=O)CC[C@@H](C)[C@H]1CC[C@H]2[C@@H]3CC[C@@H]4C[C@H](O)CC[C@]4(C)[C@H]3C[C@H](O)[C@]12C	100
N=C(N)c1ccc(OCCCCCOc2ccc(C(=N)N)cc2)cc1.O=S(=O)(O)CCO	94.8
C=CC(C1=CC(=O)C=CC1=O)c1ccccc1 (stereo not drawn)	97.5

Structure (SMILES)	Mammalian (3T3) cell % growth at 10 uM [%]
CNCCC(Oc1ccc(C(F)(F)F)cc1)c1ccccc1.Cl (stereo not drawn)	100
CSc1ccc2c(c1)C(N1CCN(C)CC1)Cc1ccccc1S2.O=C(O)/C=C\C(=O)O (stereo not drawn)	69.6
COc1cc(O)c(C(=O)/C=C/c2ccc(OC)c(O)c2)c(OC)c1	6
COC(=O)C1=C(C)NC(C)=C(C(=O)OC)C1c1ccccc1[N+](=O)[O-]	1.7
CC(=O)Oc1ccc(Cl)c2cccnc12	0.5
CCOC(=O)C(CCc1ccccc1)NC1CCc2ccccc2N(CC(=O)O)C1=O.Cl (stereo not drawn)	66.8
COc1c(-c2coc3cc4c(cc3c2=O)CC(O)C(C)(C)O4)ccc2c1C=CC(C)(C)O2 (stereo not drawn)	59
COc1cccc(O)c1O	1.2
CCN(CC)CCOc1ccc2c(c1)C(=O)c1cc(OCCN(CC)CC)ccc1-2	89
CC(=O)OC1CC2C(C)(C)C(=O)CCC2(C)C2CCC3(C)C(c4ccoc4)OC(=O)C4OC43C12C (stereo not drawn)	81.4
CCc1nc(N)nc(N)c1-c1ccc(Cl)cc1	97.6
CC1(C)C(=O)C=CC2(C)C1CC(O)C1(C)C2CCC2(C)C(c3ccoc3)OC(=O)C3OC321 (stereo not drawn)	76
OCCN1CCN(CCCN2c3ccccc3Sc3ccc(C(F)(F)F)cc32)CC1	100
CC[C@@]1([C@@H]2O[C@@H]([C@H]3O[C@@](O)(CO)[C@H](C)C[C@@H]3C)C[C@@H]2C)CC[C@H]([C@]2(C)CC[C@]3(C[C@H](O)[C@@H](C)[C@@H]([C@@H](C)[C@@H](OC)[C@H](C)C(=O)O)O3)O2)O1	41.3
CN(C)CCCN1c2ccccc2Sc2ccccc21.Cl	98.7
CC1(C)C(=O)C=CC2(C)C1CC(=O)C1(C)C2CCC2(C)C(c3ccoc3)OC(=O)C3OC321 (stereo not drawn)	75.8
